DAX1 inh-1 = inhibitors of human orphan nuclear receptor DAX1 (NR0B1) | P51843 | HEK293 Gal4-DAX1 luciferase reporter, luminescence | inhibition, % at 6.75 µM | 340,000 compounds, 0.99% hits;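 active = inhibition above the mean over all tested compounds plus 3 SD, cut at about 4.2% in these data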;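 also: inhibition shows as a rise in luminescence from relieved DAX1 repression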
Target sequence (P51843 207-470 limits assumed): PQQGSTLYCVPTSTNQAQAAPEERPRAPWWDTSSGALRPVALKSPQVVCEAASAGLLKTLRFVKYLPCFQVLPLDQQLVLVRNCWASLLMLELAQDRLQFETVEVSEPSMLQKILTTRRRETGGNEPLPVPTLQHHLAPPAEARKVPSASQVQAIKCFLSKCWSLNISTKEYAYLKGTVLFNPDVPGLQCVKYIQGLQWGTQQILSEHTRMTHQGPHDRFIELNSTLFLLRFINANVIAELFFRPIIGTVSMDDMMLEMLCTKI
ssDAF-12 act = S. stercoralis DAF-12 activation, primary screen; activation, % at 6.8 µM; 370,000 compounds, 1% hits; HEK293 ssDAF-12/GRIP1 lit1-tk-luc reporter, luminescence; % of 3 µM dafachronic acid response; AID 652126;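 active = activation above the mean over all tested compounds plus 3 SD, cut at about 0.9% in these data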
SMARCA2 activ = SMARCA2 function activation, primary screen; MG213 cells, MMTV-luciferase reporter, dexamethasone, overnight; activation, % at 9.1 µM; 370,000 compounds, 1% hits; in the data active = activation above about 7.8%
hcDAF-12 act = activators of H. contortus DAF-12 nuclear receptor | 370,000 compounds, 1.4% hits | HEK293 hcDAF-12 lit1-tk-luc reporter, luminescence; 0% DMSO, 100% Δ7-dafachronic acid | activation, % at 6.8 µM;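 active = activation above the mean of all tested compounds plus 3 SD, cut at about 5.5% in these data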
hgDAF12 agonist = hgDAF-12 agonism, primary luciferase screen; HEK293 GAL4-hgDAF12 UAS-luciferase reporter, agonist luminescence; normalized to butyrate control; activation, % at 6.8 µM; 370,000 compounds, 1.8% hits; AID 687014;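 active = activation above a cutoff set at the mean of all screened compounds plus 3 SD, cut at about 10% in these data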
DAX1 inh-2 = blocks DAX1 repression of SF-1 activated StAR promoter; HEK293T StAR-luciferase reporter, SF-1/DAX-1 repression relief; inhibition, % at 6.8 µM; 370,000 compounds, 1.1% hits; AID 652010;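 active = inhibition above the mean over all tested compounds plus 3 SD, cut at about 3.6% in these data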;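 also: higher inhibition means more luminescence from relief of DAX-1 repression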
SMARCA2 act conf = confirmation of SMARCA2 (BRM) function activators | shares compounds with SMARCA2 activ | MG213 cells, MMTV-luciferase with dexamethasone, luminescence, overnight; MG213 cells expressing E1A, Rb sequestered; DMSO wells 0%, reference activator 100% | activation, % at 9.1 µM | 3,500 compounds, 30% hits | AID 652260;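 active = activation above its plate's cutoff, the mean activation of tested wells plus 3 SD, cut at about 7.9% in these data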
VP16 Luc act = counter-screen for SMARCA2 activators: GAL4-VP16 luciferase reporter activation; HEK293 GAL4-VP16 pG5luc reporter, luciferase luminescence; scaled: DMSO wells 0%, SAHA wells 100%; AID 686939; activation, % at 9.1 µM; shares compounds with SMARCA2 activ; 3,500 compounds, 41% hits;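 active = activation above the solvent-only control well mean plus 3 SD, averaged across control plates, cut at about 5.2% in these data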
Large screens that a line does not name were inactive (follow-up assays come after a bar, where shown). This is a sample that favours compounds with a hit; in the whole collection about 4.8% have one here.

C[C@@H]1CN([C@H](C)CO)C(=O)CCCn2nncc2CO[C@H]1CN(C)S(=O)(=O)c1ccc2ccccc2c1	none
CC(C)NC(=O)OC1CC2CC1[C@H]1CCCCN1C2=O (some centres undefined)	none (no result: DAX1 inh-1)
CCC(C)(C)NC(=O)C(c1ccc(OC)cc1)N(C(=O)CCC(=O)Nc1cc(C)on1)c1ccc2c(c1)OCCO2 (centres undefined)	none
COc1ccc(-c2noc(-c3cccc(Cl)c3)n2)cc1OC	none
Clc1ccc(-c2nnc3n2N=C(c2ccc(-c4ccccc4)cc2)CS3)cc1	none (no result: DAX1 inh-1)
CS(=O)(=O)c1ccccc1-c1nc(-c2ccc(C(F)(F)F)cc2)no1	none
COC(=O)c1ccc(Cn2cnc3cnccc32)cc1	none
N#CC(Cc1cccs1)c1nc2ccccc2[nH]1 (centres undefined)	SMARCA2 activ 8.6 | SMARCA2 act conf inactive | VP16 Luc act inactive
Cc1nc(SCC(=O)c2cccs2)c2oc3ccccc3c2n1	SMARCA2 activ 8.5 | SMARCA2 act conf inactive | VP16 Luc act 11
Cc1noc(C)c1NC(=O)N(C)C[C@@H]1Oc2ccc(NS(=O)(=O)c3c(C)noc3C)cc2C(=O)N([C@H](C)CO)C[C@H]1C	none
CCOc1ccc(/C(O)=C2/C(=O)C(=O)N(CCOCCO)C2c2ccccn2)cc1 (centres undefined)	SMARCA2 activ 8.6 | SMARCA2 act conf inactive | VP16 Luc act inactive
Cc1ccc(/C=C(\NC(=O)c2ccc(C)cc2)c2nc(=S)[nH][nH]2)cc1	SMARCA2 activ 10.3 | SMARCA2 act conf inactive | VP16 Luc act inactive
COc1ccc(C(=O)CCC(=O)O)cc1	none
COc1ccc(C(=O)/C=C/c2ccccc2)c(O)c1	SMARCA2 activ 8.2 | SMARCA2 act conf inactive | VP16 Luc act inactive
Cc1ccccc1NC(=O)COC(=O)c1ccc(S(C)(=O)=O)c([N+](=O)[O-])c1	SMARCA2 activ 16 | SMARCA2 act conf inactive | VP16 Luc act inactive
Nc1ccnc(=O)[nH]1	none
CCOc1ccc(NC(=O)Cn2cncc2-c2ccc([N+](=O)[O-])cc2)cc1	none
CCCCn1nnnc1SCC(=O)N1CCN(C(=O)c2ccco2)CC1	none
O=c1n(Cc2ccccc2)nc2n1-c1ccccc1SC2	none
COc1cc(OC)cc(N2CCN(S(=O)(=O)c3ccc(-n4cnnn4)cc3)CC2)c1	SMARCA2 activ 9.6 | SMARCA2 act conf inactive | VP16 Luc act inactive
COc1ccc2c(c1)CCC/C2=N/OC(=O)c1ccccc1OC	none
c1ccc(-c2cc(N3CCCCC3)ncn2)cc1	SMARCA2 activ 8.2 | SMARCA2 act conf 8.5 | VP16 Luc act 8.6
C/C(=N\NC(=O)c1ccc(F)cc1)c1ccccn1	SMARCA2 activ 9.6 | SMARCA2 act conf inactive | VP16 Luc act inactive
COc1ccc(NC(=S)N(CCc2c(C)[nH]c3ccccc23)Cc2cccnc2)cc1	SMARCA2 activ 9.1 | SMARCA2 act conf inactive | VP16 Luc act inactive
CC(=O)Nc1cccc(-c2cc(NC=O)c3ncc(-c4cccc(C(C)=O)c4)n3c2)c1	SMARCA2 activ 11.0 (no result: DAX1 inh-1) | SMARCA2 act conf inactive | VP16 Luc act 6.5
CCOC(=O)c1c(NC(=O)C(NCCN(C)C)c2ccccc2)sc2c1CCCC2 (centres undefined)	SMARCA2 activ 12.8 | SMARCA2 act conf inactive | VP16 Luc act inactive
O=C(NCc1cccs1)c1cccnc1Cl	SMARCA2 activ 11 | SMARCA2 act conf inactive | VP16 Luc act inactive
CC(C)CNC(=O)CCCc1c[nH]c2ccccc12	none
CC1(C(=O)OCC(=O)Nc2ccc3ccccc3c2)CC1(Cl)Cl (centres undefined)	SMARCA2 activ 8.5 | SMARCA2 act conf inactive | VP16 Luc act 6.3
C/C(=N\NC(=O)Cc1c(C)[nH][nH]c1=O)c1ccc(Cl)c(Cl)c1	SMARCA2 activ 8.0 | SMARCA2 act conf inactive | VP16 Luc act inactive
